Our source for the AC50 and activity, negative = inhibition values is PubChem BioAssay AID1851 (National Center for Advancing Translational Sciences (NCATS), 2009).

Structures are written as SMILES. About 5,700 (36%) of roughly 16,000 compounds were called active. Not shown: some 24% with an inconclusive outcome. Calls come from the whole dose curve; as a rule, active = well fitted curve in the direction sought with a large enough effect; inconclusive = small, poorly fitted or top-dose-only effect, or effect the other way; inactive = no such curve, though single readings can be large or run the other way. Some of the results follow.
% is set by controls: 0 for no effect and ±100 for the full control effect.

For this assay, the target named is Cytochrome P450 1A2 (Homo sapiens) (UniProt P05177). The assay is described as follows: Cytochrome panel assay with activity outcomes. The note with it: recombinant CYP, pro-luciferin dealkylation, luminescence, p450-cyp1a2; series mostly up to 57.1 µM.
Chain of Cytochrome P450 1A2 (Homo sapiens) (P05177 whole entry, looked up): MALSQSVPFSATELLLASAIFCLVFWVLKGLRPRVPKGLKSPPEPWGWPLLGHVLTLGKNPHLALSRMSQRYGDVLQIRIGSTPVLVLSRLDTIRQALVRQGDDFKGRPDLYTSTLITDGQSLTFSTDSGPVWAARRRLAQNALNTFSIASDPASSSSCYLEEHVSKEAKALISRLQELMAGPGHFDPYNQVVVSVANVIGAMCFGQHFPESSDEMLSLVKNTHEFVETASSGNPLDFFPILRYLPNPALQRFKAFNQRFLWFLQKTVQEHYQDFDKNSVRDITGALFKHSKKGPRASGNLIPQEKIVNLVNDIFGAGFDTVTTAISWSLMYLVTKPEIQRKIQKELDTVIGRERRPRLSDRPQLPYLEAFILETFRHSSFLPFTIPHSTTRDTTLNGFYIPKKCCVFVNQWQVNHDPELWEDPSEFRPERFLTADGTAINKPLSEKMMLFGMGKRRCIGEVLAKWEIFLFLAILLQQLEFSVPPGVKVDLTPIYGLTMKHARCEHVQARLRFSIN
The AC50 is the midpoint of the concentration-response curve, whichever way the signal moves. `C[C@@](N)(C(=O)O)c1ccc(C(=O)O)cc1`: the AC50 entry was “inactive”.
In the case of `CC(C)(Oc1ccc(CCNC(=O)c2ccc(Cl)cc2)cc1)C(=O)O`, the activity, negative = inhibition is -6.81% [at 25.6 µM] (inactive).
As for `COc1ccc2nc3oc(C(=O)NCc4cccs4)cc3cc2c1`, the AC50 was 2000 nM (active).
Same read-out and setting: the result for `NCCc1ccn[nH]1` reads “inactive”.
The same measure, in the same setting: the result for `Cc1nnc(NS(=O)(=O)c2ccc(N)cc2)s1` reads “inactive”; that for `c1cncc(CNc2nc(-c3ccc4c(c3)OCO4)nc3ccccc23)c1`, 100 nM (active); that for `CCC(=O)Nc1cccc(NC(=O)c2cccc([N+](=O)[O-])c2)c1`, 7080 nM (active).
Take `C[C@H]1COC(=O)[C@H](Cc2ccccc2)NC(=O)[C@@H](C)COC(=O)[C@H](Cc2ccccc2)NC1=O`: the activity, negative = inhibition is 9.1% [at 11.4 µM] (inactive).
On to `Cn1c(=O)c(-c2ccc(Cl)cc2)nc2cnc(Oc3ccccc3)nc21`, for which the AC50 is 200 nM (active).
Same read-out and setting: in the case of `CCOC(=O)c1ccc(-c2ccc(CO)o2)cc1` it was 2510 nM (active).
On to `COc1c(N2CCN(C(=S)Nc3ccc(F)cc3)C(C)C2)c(F)cc2c(=O)c(C(=O)O)cn(C3CC3)c12` (configuration not stated), for which the AC50 result was “inactive”.
On to `Cc1n[nH]c(=O)[nH]c1=O`, for which the AC50 result is “inactive”.
Still for that read-out and setting: in the case of `CC(C)CC(=O)N1CCN(Cc2cccc(F)c2)CC1` it was “inactive”.
Regarding `CSc1ccc(Cl)c(C(=O)NCCOc2cc(C)ccc2C(C)C)c1`, the AC50 was 2240 nM (active).
For the compound `O=C1c2ccccc2C(=O)N1CCCCN(C(=O)c1cccc([N+](=O)[O-])c1)c1ccc(Cl)cc1`, the AC50 entry was “inactive”.
On to `Cc1ccc(C(C(=O)NC2CCCCC2)N2CCN(C(=O)c3ccco3)CC2)cc1` (configuration not stated), for which the AC50 entry was “inactive”.
Take `COc1cc(NC(=S)Nc2ccc(S(=O)(=O)N3CCOCC3)cc2)cc(OC)c1OC`: the concentration at half-maximal activity (AC50) was 2510 nM (active).
In the case of `CC(=O)OC[C@H]1O[C@@H](O/N=C\[C@@H](C)[C@H](OCc2ccccc2)C(C)C)[C@H](OC(C)=O)[C@@H](OC(C)=O)[C@H]1OC(C)=O`, the activity, negative = inhibition was -8.7% [at 11.4 µM] (inactive).
With `CC(C)OCCCN1CN(S(=O)(=O)c2cccc(Cl)c2)c2nc3ccccc3nc21`, the half-maximal activity concentration (AC50) was 14100 nM (active).
As for `CC(=O)Nc1ccc(OCC(O)Cn2c3ccccc3c3ccccc32)c(C)c1` (configuration not stated), the concentration at half-maximal activity (AC50) was 2820 nM (active).
Take `COc1cc2c(cc1OC)C(C(=O)N1CCOCC1)C(c1cccs1)N(C)C2=O` (configuration not stated): the AC50 result was “inactive”.
Regarding `COC(=O)[C@@H]1C[C@H]1[C@@H](NC(=O)Oc1ccc(F)cc1)c1ccccc1`, the AC50 was 3160 nM (active).
On to `O=C1Nc2cc(Cl)c(Cl)cc2N(O)N1c1ccc(Cl)c(Cl)c1`, for which the AC50 result is “inactive”.
As for `Nc1ccccc1CCCC(=O)O`, the activity, negative = inhibition was 4.62% [at 11.4 µM] (inactive).
Regarding `CCCCCCCCCCCCCCSCC(=O)O`, the AC50 entry is “inactive”.
Take `O=C(c1cc(Br)ccc1O)c1cc(Br)ccc1O`: the AC50 is 1000 nM (active).
Regarding `Cc1cccc(CNc2ncncc2-c2ccc3c(c2)OCO3)c1`, the AC50 was 126 nM (active).
